Test results taken from the supplement of paper PMC7156485.
± gives the standard deviation of the averaged measurements.

Tests used:
Conditions in all cases: concentration: 10 µM; 24 h
[1] = tested on: HCC1569; test: cell number relative to DMSO (% of DMSO); higher = more cells (less growth inhibition / toxicity)
How it was run: (§1)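 For HCC1569 and TDF cells, compounds at 10 µM were applied for 24 h at 37 °C in triplicate in 384-well plates. Cells were fixed in 3.7% formaldehyde, stained for H1.0 and with DAPI, and imaged at ×10 over six fields per well. The endpoint, H1.0 nuclear intensity or cell number, is shown as percent of the plate control using the median of replicates. Positional effects were smoothed for HCC1569 only.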

[2] = tested on: TDF; test: as above
How it was run: as §1

[3] = tested on: TDF; test: H1.0 immunofluorescence intensity relative to DMSO (% of DMSO); higher = stronger H1.0 induction, active = 120 or more
How it was run: as §1

[4] = tested on: HCC1569; test: H1.0 immunofluorescence intensity relative to DMSO (% of DMSO); higher = stronger H1.0 induction, active = 140 or more
How it was run: as §1
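Throughout, for H1.0 immunofluorescence intensity relative to DMSO: TDF is a line of transformed human dermal fibroblasts of mesenchymal origin.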
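Throughout, for cell number relative to DMSO: TDF denotes transformed human dermal fibroblasts of mesenchymal origin.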

CC1(C)CCCC2(C)C1CCC1(C)OC(=O)CC12 [(3aR)-(+)-Sclaerolide]
cell number [1]: 99
cell number [2]: 105
H1.0 immunofluorescence intensity [3]: 92.9 (inactive)
H1.0 immunofluorescence intensity [4]: 84.9 (inactive)

C=C1C(=O)C23C(O)C1CCC2C12COC3(O)C(O)C1C(C)(C)CCC2O (stereo unspecified) [Oridonin]
cell number [1]: 80.4
cell number [2]: 110
H1.0 immunofluorescence intensity [3]: 93 (inactive)
H1.0 immunofluorescence intensity [4]: 111 (inactive)

CC12CCC3c4ccc(O)cc4CC(CCCCCCCCCS(=O)CCCC(F)(F)C(F)(F)F)C3C1CCC2O (stereo unspecified) [Fulvestrant]
cell number [1]: 94.7
cell number [2]: 94.3
H1.0 immunofluorescence intensity [3]: 104 (inactive)
H1.0 immunofluorescence intensity [4]: 110 (inactive)

C[N+]1(C)CCCC1C(=O)[O-].Cl (stereo unspecified)
cell number [1]: 96.1
cell number [2]: 115
H1.0 immunofluorescence intensity [3]: 95.9 (inactive)
H1.0 immunofluorescence intensity [4]: 109 (inactive)

CC12CCC(=O)C=C1C=CC1C2CCC2(C)C1CCC21CCC(=O)O1 (stereo unspecified) [Canrenone]
cell number [1]: 99.6
cell number [2]: 103
H1.0 immunofluorescence intensity [3]: 89.7 (inactive)
H1.0 immunofluorescence intensity [4]: 102 (inactive)

NS(=O)(=O)c1ccc(-n2nc(C(F)(F)F)cc2-c2ccc(Cl)cc2)cc1
cell number [1]: 90.5
cell number [2]: 104
H1.0 immunofluorescence intensity [3]: 90.5 (inactive)
H1.0 immunofluorescence intensity [4]: 90.7 (inactive)

CCN1C(=O)C=CC1=O [N-Ethylmaleimide]
cell number [1]: 102 ± 5.4
cell number [2]: 97.2 ± 4.9
H1.0 immunofluorescence intensity [3]: 96.6 (inactive)
H1.0 immunofluorescence intensity [4]: 91.7 (inactive)

COc1cc2nc(N(C)CCCNC(=O)C3CCCO3)nc(N)c2cc1OC (stereo unspecified) [Alfuzosin]
cell number [1]: 99.7
cell number [2]: 96.5
H1.0 immunofluorescence intensity [3]: 97.7 (inactive)
H1.0 immunofluorescence intensity [4]: 102 (inactive)

CN(C)c1ccc(O)c2c1CC1CC3C(N(C)C)C(=O)C(C(N)=O)=C(O)C3(O)C(=O)C1=C2O.Cl (stereo unspecified) [Minocycline hydrochloride]
cell number [1]: 99
cell number [2]: 109
H1.0 immunofluorescence intensity [3]: 99.7 (inactive)
H1.0 immunofluorescence intensity [4]: 100 (inactive)
